These results are taken from PubChem BioAssay (Tox21).

Each structure is given as a SMILES string. Records with an inconclusive call do not appear. Unmarked numbers belong to inactive results. Active and inactive are the calls of the source. Unless noted, calls come from the whole dose curve; as a rule, active = well fitted curve in the direction sought with a large enough effect in the repeat runs; inconclusive = weak or mixed curves; inactive = no such curve, though single readings can be large; an effect the other way counts as inactive or inconclusive.

The target of assay [1] is Retinoic acid receptor RXR-alpha (Homo sapiens) (UniProt P19793). The experiment in a line: qHTS assay to identify small molecule agonists of the RXR signaling pathway (AID 1159527; calls by dose curve; note: nearly all actives have a fitted effect of over 35% in size; note: potency is the fitted concentration of half-maximal effect). In outline:
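qHTS of the Tox21 10K library in GeneBLAzer RXR-alpha HEK 293T cells carrying a beta-lactamase reporter […]; 16 hr treatment, 9-cis retinoic acid as agonist control, FRET read-out.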
On the technique in general: qHTS replaces the single test concentration by a dilution series.

A short description of assay [2]: qHTS assay to identify small molecule agonists of the RXR signaling pathway - cell viability counter screen (AID 1159529). Note: series mostly up to about 77 µM; nearly all actives have a fitted effect of over 50% in size. In outline: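 Cell viability is measured by CellTiter-Glo luminescence, 30 min at room temperature, in wells already read for beta-lactamase. Engineered HEK 293T cells (RXR-alpha-UAS-bla) are dosed 16 hr at 37 C. Tetraoctyl ammonium bromide serves as positive control.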

The nature of assay [3]: qHTS assay to identify small molecule antagonists of the retinoid acid receptor (RAR) signaling pathway - cell viability counter screen (AID 1159551). Note: nearly all actives have a fitted effect of over 35% in size. The procedure, abridged:
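Retinol-stimulated (1 uM final) C3RL4 cells, compound 6 h, 37 C; readout CellTiter-Glo luminescence (ATP) after 30 min RT incubation.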

Assay [4] is described as follows: qHTS assay to identify small molecule agonists of the retinoic acid receptor (RAR) signaling pathway (AID 1159553). Note: potency is the fitted concentration of half-maximal effect. The procedure, abridged:
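Reporter readout comes from luciferase under RARE control in C3RL4 cells; compound exposure lasts 6 hr at 37 C in 5% CO2, and luminescence is recorded following a 30 min room-temperature incubation with reagent.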

A short description of assay [5]: qHTS assay to identify small molecule antagonists of the estrogen related receptor (ERR) signaling pathway from Tox21 library - cell viability counter screen (AID 1224834). Note: nearly all actives have a fitted effect of over 30% in size. In outline:
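After 17.5 h of compound exposure at 37 C, ERR cells are incubated with CellTiter-Fluor for 30 min and fluorescence intensity serves as the viability measure.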

For assay [6], the target named is Luciferin 4-monooxygenase (Photinus pyralis) (UniProt P08659). The experiment in a line: qHTS assay to identify small molecule inhibitors of firefly luciferase (AID 1224835). Note: nearly all actives have a fitted effect of over 25% in size. Note: potency is the fitted concentration of half-maximal effect. In outline: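 Inhibition of purified Photinus luciferase is measured by luminescence. Substrate levels (D-luciferin, ATP) sit at their KM values. Each compound is tested in a concentration series.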
Luciferin 4-monooxygenase (Photinus pyralis), sequence (P08659 whole entry, looked up): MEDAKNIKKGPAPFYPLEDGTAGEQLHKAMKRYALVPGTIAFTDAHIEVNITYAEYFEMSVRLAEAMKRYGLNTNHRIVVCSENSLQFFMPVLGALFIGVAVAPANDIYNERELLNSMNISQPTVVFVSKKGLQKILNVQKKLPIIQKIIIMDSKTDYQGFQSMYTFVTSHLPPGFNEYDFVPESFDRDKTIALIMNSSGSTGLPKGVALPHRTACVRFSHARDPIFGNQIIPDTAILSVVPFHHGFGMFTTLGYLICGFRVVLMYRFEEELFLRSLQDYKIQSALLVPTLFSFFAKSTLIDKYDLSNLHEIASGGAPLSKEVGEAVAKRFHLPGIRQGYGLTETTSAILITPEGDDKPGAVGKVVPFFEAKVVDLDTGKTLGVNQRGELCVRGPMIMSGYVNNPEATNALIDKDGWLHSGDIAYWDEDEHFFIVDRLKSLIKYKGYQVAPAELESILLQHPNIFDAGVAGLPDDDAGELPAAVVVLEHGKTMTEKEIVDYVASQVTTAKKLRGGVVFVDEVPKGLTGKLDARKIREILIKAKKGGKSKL

Assay [7] in a line: qHTS assay to identify small molecule agonists of the constitutive androstane receptor (CAR) signaling pathway - cell viability counter screen (AID 1224836). Note: series mostly up to about 92 µM; nearly all actives have a fitted effect of over 45% in size. The procedure, abridged:
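Counter screen multiplexed with the CAR reporter readout: HepG2 cells co-transfected with hCAR and the CYP2B6-2.2kb construct receive a 15-concentration compound series and 0.75 uM PK11195 (final), then CellTiter-Fluor fluorescence is read after 23 h.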

Assay [8] concerns the target Nuclear receptor subfamily 1 group I member 3 (Homo sapiens) (UniProt Q14994). In words: qHTS assay to identify small molecule antagonists of the constitutive androstane receptor (CAR) signaling pathway (AID 1224838).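 Note: HepG2 cells stably expressing hCAR with CYP2B6 luciferase reporter stimulated by CITCO; nearly all actives have a fitted effect of over 40% in size.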 The procedure, abridged: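 Cell line: HepG2 double-stable for hCAR and CYP2B6-2.2kb reporter. Agonist: CITCO, 50 nM final. Compounds: 15 concentrations, 24 h, 37 C. Detection: ONE-Glo luminescence.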

A short description of assay [9]: qHTS assay to identify small molecule antagonists of the estrogen related receptor signaling pathway with the pleiotropic PPARgamma coactivator (PGC) from Tox21 10K library - cell viability counter screen (AID 1224840; active = well fitted cell-killing curve with a large enough effect in the repeat runs, not every such curve was filed as active; note: nearly all actives have a fitted effect of over 40% in size). The procedure, abridged:
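Following seeding of 2,000 PGC/ERR cells/well and 6 hours' incubation, test compounds were delivered in DMSO. The plates then sat 17.5 hours at 37 C before a fluorogenic live-cell protease reagent (CellTiter-Fluor) was read after 30 min.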

Assay [10] addresses Thyrotropin receptor (Homo sapiens) (UniProt P16473). In words: qHTS assay to identify small molecule agonists of the thyroid stimulating hormone receptor (TSHR) signaling pathway (AID 1224843; calls by dose curve; note: nearly all actives have a fitted effect of over 45% in size). The procedure, abridged:
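HEK293 cells stably bearing the thyrotropin receptor were plated at 800 cells/well and challenged with compound (30 min, RT). Accumulated cAMP was quantified via cAMP-d2 competing for cryptate-tagged antibody.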

A short description of assay [11]: qHTS assay to identify small molecule agonists of H2AX (AID 1224845; active = well fitted activation curve with a large enough effect in the signal ratio in the repeat runs, not every such curve was filed as active; the % refers to the signal ratio). The procedure, abridged:
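Phospho-H2AX Ser139 measured by HTRF (ex 320 nm; em 665 and 620 nm) after 24 hr antibody incubation. Compounds, 15 concentrations, 0.76% DMSO, were applied to CHO-K1 cells for 3hr at 37C before lysis.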

Assay [12] in a line: qHTS assay to identify small molecule agonists of the hypoxia (HIF-1) signaling pathway (AID 1224846; active = well fitted activation curve with a large enough effect in the signal ratio in the repeat runs, not every such curve was filed as active; the % refers to the signal ratio). The procedure, abridged: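 A low-serum medium (0.5% dialyzed FBS) holding 2,000 HRE-bla ME-180 cells per well is preincubated for 5 hrs, dosed with compounds by pintool, and kept a further 17 hrs at 37C, 5% CO2 before CCF4-AM FRET detection of beta-lactamase.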
A short description of assay [13]: qHTS assay to identify small molecule agonists of H2AX - cell viability counter screen (AID 1224847; calls by dose curve; note: top concentration of the series differs between compounds; nearly all actives have a fitted effect of over 30% in size). The procedure, abridged: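 We seed wild-type CHO-K1 cells overnight, treat them for 3 hr at 37C with compounds in 15-concentration series, and quantify remaining viability by CellTiter-Glo luminescence.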
Assay [14] can be described thus: qHTS assay to identify small molecule antagonists of the constitutive androstane receptor (CAR) signaling pathway - cell viability counter screen (AID 1224837). Note: series mostly up to about 92 µM; nearly all actives have a fitted effect of over 45% in size. The procedure, abridged:
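Counter screen run in HepG2-CYP2B6-hCAR cells: 4 hr settle, compound titration (15 concentrations) with 50 nM CITCO, 23 hr at 37 C/5% CO2, CellTiter-Fluor fluorescence.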

Assay [15] can be described thus: qHTS assay to identify small molecule agonists of the hypoxia (HIF-1) signaling pathway - cell viability counter screen (AID 1224844; calls by dose curve; note: nearly all actives have a fitted effect of over 50% in size). In outline:
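Cells (HRE-bla ME-180, 2,000 per well) sat 5 hrs at 37C, got compound for 17 hrs, were read for CCF4-AM FRET, and were finally lysed with CellTiter-Glo for a 30 min room-temperature luminescence read.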

Assay [16] in a line: qHTS assay to identify small molecule antagonists of the estrogen related receptor (ERR) signaling pathway from Tox21 library (AID 1224848). Note: nearly all actives have a fitted effect of over 50% in size. The procedure, abridged:
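Reading was by luminescence 30 min after ONE-Glo addition. Before that, ERR cells at 2,000 per well had rested 6 h at 37 C/5% CO2 and then received pin-tooled compounds in DMSO for 18 h at 37 C.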

A short description of assay [17]: qHTS assay to identify small molecule antagonists of the retinoic acid receptor (RAR) signaling pathway (AID 1159552; note: nearly all actives have a fitted effect of over 50% in size). The procedure, abridged: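 Quantitative HTS in C3RL4 RARE-luciferase reporter cells. Compounds were added with 1 uM (final) retinol; luminescence was read after 6 hr.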
Assay [18] has as its target Nuclear receptor subfamily 1 group I member 3 (Homo sapiens) (UniProt Q14994). In words: qHTS assay to identify small molecule agonists of the constitutive androstane receptor (CAR) signaling pathway (AID 1224839). Note: series mostly up to about 92 µM; nearly all actives have a fitted effect of over 15% in size. In outline:
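A 15-concentration quantitative screen uses HepG2 cells co-transfected stably with human CAR and CYP2B6-2.2kb reporter. Treatment lasts 24 h with 0.75 uM PK11195 final present; ONE-Glo luminescence is the signal.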

The nature of assay [19]: qHTS assay to identify small molecule antagonists of the estrogen related receptor signaling pathway with the pleiotropic PPARgamma coactivator (PGC) from Tox21 10K library (AID 1224841; call rule not given here). In outline:
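qHTS antagonist format: PGC/ERR cells, 2k/well, compound in DMSO by pin transfer after 6 h attachment, 18 h treatment at 37 C, One-Glo luminescence read at 30 min.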

Assay [20] is described as follows: qHTS assay to identify small molecule agonists of the estrogen related receptor signaling pathway with the pleiotropic PPARgamma coactivator (PGC) from Tox21 10K library (AID 1224842). Note: nearly all actives have a fitted effect of over 15% in size. The procedure, abridged:
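Luminescence from One-Glo (30 min, room temperature) measured after PGC/ERR cells had 18 h at 37 C with pinned compound (23 nL in DMSO). Cells had been seeded at 2,000 per well and pre-incubated 6 h.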

Thyrotropin receptor (Homo sapiens), sequence (P16473 whole entry, looked up): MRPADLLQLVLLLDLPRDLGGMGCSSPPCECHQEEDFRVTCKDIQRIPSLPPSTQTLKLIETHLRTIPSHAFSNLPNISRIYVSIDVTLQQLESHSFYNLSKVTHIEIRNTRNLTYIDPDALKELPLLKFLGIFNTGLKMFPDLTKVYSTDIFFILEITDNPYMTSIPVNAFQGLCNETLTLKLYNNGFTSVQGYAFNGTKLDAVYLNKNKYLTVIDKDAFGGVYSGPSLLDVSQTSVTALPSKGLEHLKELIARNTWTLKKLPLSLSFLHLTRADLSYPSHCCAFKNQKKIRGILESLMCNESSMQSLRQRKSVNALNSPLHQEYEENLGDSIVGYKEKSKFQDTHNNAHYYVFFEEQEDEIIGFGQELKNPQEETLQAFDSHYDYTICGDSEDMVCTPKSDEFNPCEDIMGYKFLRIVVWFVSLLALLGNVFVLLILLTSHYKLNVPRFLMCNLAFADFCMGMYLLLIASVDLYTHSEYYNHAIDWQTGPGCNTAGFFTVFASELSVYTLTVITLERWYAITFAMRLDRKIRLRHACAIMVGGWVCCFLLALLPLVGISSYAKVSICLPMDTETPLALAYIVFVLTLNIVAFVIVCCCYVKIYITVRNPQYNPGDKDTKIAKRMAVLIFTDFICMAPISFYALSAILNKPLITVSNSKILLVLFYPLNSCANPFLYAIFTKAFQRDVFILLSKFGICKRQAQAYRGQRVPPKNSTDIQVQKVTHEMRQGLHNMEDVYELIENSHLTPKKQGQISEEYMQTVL
Nuclear receptor subfamily 1 group I member 3 (Homo sapiens), sequence (Q14994 whole entry, looked up): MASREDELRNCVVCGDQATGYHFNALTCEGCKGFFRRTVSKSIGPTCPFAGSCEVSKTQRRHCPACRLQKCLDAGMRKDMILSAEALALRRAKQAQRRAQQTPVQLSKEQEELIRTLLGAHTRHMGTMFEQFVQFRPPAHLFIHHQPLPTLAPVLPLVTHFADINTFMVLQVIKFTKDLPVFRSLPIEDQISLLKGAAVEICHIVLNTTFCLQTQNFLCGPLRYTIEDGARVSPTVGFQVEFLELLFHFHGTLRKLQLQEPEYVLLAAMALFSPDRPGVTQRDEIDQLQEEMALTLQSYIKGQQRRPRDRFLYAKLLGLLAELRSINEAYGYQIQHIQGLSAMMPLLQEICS
Retinoic acid receptor RXR-alpha (Homo sapiens), sequence (P19793 whole entry, looked up): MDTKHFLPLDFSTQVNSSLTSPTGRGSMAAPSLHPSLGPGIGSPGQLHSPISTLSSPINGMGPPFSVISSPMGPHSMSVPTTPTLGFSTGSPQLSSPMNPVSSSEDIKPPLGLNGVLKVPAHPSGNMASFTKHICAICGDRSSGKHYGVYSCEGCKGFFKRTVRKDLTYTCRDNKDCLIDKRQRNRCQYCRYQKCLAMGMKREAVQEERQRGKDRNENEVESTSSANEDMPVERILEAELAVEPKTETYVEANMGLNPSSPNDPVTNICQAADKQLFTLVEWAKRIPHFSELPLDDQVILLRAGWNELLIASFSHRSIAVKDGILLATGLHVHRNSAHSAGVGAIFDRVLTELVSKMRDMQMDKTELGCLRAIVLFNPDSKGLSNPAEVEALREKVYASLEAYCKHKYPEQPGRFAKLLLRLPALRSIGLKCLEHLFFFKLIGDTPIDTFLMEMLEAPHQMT

Take `CC(S)C(C)S` (stereo not given): the Potency result in [1], in assay [4], in assay [6] and in assay [8] was “inactive” throughout. In addition, the result in assay [2], in [3], in assay [5], in assay [7], in assay [9] and in [10] was inactive. Besides, the outcome in [11], in assay [12] and in assay [13] was inactive.
Consider `Fc1ccccc1`, for which the Potency entry in [1], in assay [6], in assay [8] and in assay [16] was “inactive” throughout. Also, the call in assay [2], in [3], in assay [5], in [7], in assay [14] and in [9] was inactive. The molecule was called inactive in [10], in assay [15], in assay [12] and in assay [13].
For the molecule `C[C@H]1[C@@H](c2ccccc2)NC(=O)N1C`, the Potency entry in assay [1], in assay [6], in [8] and in assay [18] was “inactive” throughout. Besides, the call in assay [2], in assay [3], in [17], in assay [7], in assay [14] and in assay [9] was inactive. The molecule was called inactive in assay [10], in [11], in [12] and in assay [13].
In the case of `CC(C)NC(=O)c1ccc(C=O)cc1`, the Potency entry in assay [1], in assay [8] and in assay [18] was “inactive” throughout. Besides, the result in [2], in assay [3], in assay [7], in [9], in assay [10] and in assay [15] was inactive. The call in assay [11], in assay [12] and in [13] was inactive. The Potency is 26.6 µM (active) in assay [4] and 17.4 µM (active) in assay [6].
In the case of `CCCC(=O)OCCC(C)CCC=C(C)C` (stereo not given), the Potency entry in assay [1], in [4], in assay [6], in assay [8], in assay [18] and in [16] was “inactive” each time. Moreover, the result in assay [2], in assay [3], in [5], in [7], in assay [14] and in assay [9] was inactive. Further, the result in assay [19], in assay [20], in [15], in assay [11], in assay [12] and in assay [13] was inactive.
For `OC[C@H]1O[C@@H](O[C@@H]2[C@@H](CO)O[C@](O)(CO)[C@H]2O)[C@H](O)[C@@H](O)[C@H]1O`, the Potency entry in assay [1], in assay [4], in assay [6], in assay [8] and in assay [18] was “inactive” in each case. Also, the molecule was called inactive in assay [2], in assay [3], in [5], in assay [7], in [14] and in [9]. Further, the molecule was classed as inactive in [10], in assay [15], in assay [11], in [12] and in assay [13].
Regarding `C=CCCCC`, the Potency entry in assay [1], in assay [4], in assay [6], in assay [8] and in [18] was “inactive” throughout. Moreover, the result in assay [2], in assay [3], in assay [5], in [7], in assay [14] and in [9] was inactive. The outcome in assay [10], in [11], in assay [12] and in assay [13] was inactive.
Regarding `CCC(C)C(=O)OCCc1ccccc1` (stereo not given), the Potency in assay [1] is 43.6 µM (active); in assay [6], 50.2 µM (active). The outcome in assay [2], in assay [3], in assay [5], in [7], in assay [14] and in assay [9] was inactive. Besides, the molecule was called inactive in assay [10], in [15], in [11], in assay [12] and in assay [13]. In addition, the Potency entry in assay [4], in assay [8] and in assay [18] was “inactive” each time.
Consider `CCCC(=O)OC/C=C(\C)CCC=C(C)C`, for which the Potency result in assay [1], in assay [6], in assay [8] and in [18] was “inactive” each time. In addition, the molecule was classed as inactive in assay [2], in [3], in [17], in assay [7], in assay [14] and in assay [9]. Besides, the outcome in assay [10], in assay [15], in assay [11], in assay [12] and in [13] was inactive.
